1 sequence from paper PMC7862700, “An all-to-all approach to the identification of sequence-specific readers for epigenetic DNA modifications on cytosine” can be followed below.

Holding throughout (assay): DAPPL (digital affinity profiling via proximity ligation, sequencing); 10 mM Tris-HCl pH 7.5, 50 mM NaCl, 1 mM DTT, 4% glycerol, room temperature, 30 min; GST-TFs on glutathione beads, 16-mer random dsDNA library, 0.1% formaldehyde crosslink after washing; high values mean tight binding
One test addresses T1, FEV (Homo sapiens, UniProt Q99581 1-238).
T1 sequence: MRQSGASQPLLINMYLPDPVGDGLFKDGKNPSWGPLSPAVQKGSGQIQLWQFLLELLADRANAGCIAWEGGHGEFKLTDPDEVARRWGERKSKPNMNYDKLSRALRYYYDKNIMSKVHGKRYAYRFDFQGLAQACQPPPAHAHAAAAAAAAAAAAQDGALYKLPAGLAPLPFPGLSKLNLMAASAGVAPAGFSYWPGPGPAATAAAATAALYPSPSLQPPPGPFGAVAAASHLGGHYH
The following applies: protein: recombinant; tags: N-terminal GST; dsDNA, one strand shown. The procedure, abridged:
(§1)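 Binding signal is defined as a hexamer's read frequency for one factor over its frequency for the tag-only sample. To obtain reads, GST-fused human transcription factors were expressed in yeast, captured on glutathione beads, barcoded with DNA and pooled with that sample. Pools met 200 nmole of a 16-mer random double-stranded DNA library in Tris/NaCl/DTT/glycerol buffer for 30 min at room temperature before washing, 0.1% formaldehyde crosslinking, proximity ligation (BsaI/T4 ligase, 1 h, 37 °C), PCR and Illumina NextSeq500 sequencing.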

The next test has as its target ETV5 (Homo sapiens, UniProt P41161 1-510). The following applies: protein: recombinant; tags: N-terminal GST; dsDNA, one strand shown. The procedure, abridged: as §1
Another test addresses HSF1 (Homo sapiens, UniProt Q00613 1-529). The following applies: protein: recombinant; tags: N-terminal GST; chain copies: 3; dsDNA, one strand shown. The procedure, abridged:
as §1

Another test addresses T2, SPIC (Homo sapiens, UniProt Q8N5J4 1-248).
T2 sequence: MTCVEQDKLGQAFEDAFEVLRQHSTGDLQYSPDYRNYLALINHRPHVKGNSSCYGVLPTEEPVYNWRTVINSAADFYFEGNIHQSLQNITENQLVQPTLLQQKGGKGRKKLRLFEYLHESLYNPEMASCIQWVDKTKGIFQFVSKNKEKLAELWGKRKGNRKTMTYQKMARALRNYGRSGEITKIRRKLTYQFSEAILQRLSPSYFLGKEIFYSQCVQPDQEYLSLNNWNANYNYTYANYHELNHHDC
To be noted: protein: recombinant; tags: N-terminal GST; dsDNA, one strand shown. The procedure, abridged:
as §1

The target of the next test is ELF4 (Homo sapiens, UniProt Q99607 1-663). To be noted: protein: recombinant; tags: N-terminal GST; dsDNA, one strand shown. An outline of the steps: as §1
In another test the target is T3, ELK4 (Homo sapiens, UniProt P28324-2 1-405).
T3 sequence: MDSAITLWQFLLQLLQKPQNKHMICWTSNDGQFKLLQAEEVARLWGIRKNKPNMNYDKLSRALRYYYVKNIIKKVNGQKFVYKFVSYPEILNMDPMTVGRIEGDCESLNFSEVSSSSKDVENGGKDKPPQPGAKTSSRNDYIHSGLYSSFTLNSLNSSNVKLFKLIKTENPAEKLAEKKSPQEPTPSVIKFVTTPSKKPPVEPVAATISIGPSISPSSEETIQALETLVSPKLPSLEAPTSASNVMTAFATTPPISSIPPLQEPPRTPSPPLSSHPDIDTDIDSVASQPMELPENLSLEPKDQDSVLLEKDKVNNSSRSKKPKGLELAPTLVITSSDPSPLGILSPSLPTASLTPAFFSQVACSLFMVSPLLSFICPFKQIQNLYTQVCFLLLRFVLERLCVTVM
The following applies: protein: recombinant; tags: N-terminal GST; dsDNA, one strand shown. The procedure, abridged:
as §1

A further test concerns the target T4, ETV2 (Homo sapiens, UniProt O00321 1-342).
T4 sequence: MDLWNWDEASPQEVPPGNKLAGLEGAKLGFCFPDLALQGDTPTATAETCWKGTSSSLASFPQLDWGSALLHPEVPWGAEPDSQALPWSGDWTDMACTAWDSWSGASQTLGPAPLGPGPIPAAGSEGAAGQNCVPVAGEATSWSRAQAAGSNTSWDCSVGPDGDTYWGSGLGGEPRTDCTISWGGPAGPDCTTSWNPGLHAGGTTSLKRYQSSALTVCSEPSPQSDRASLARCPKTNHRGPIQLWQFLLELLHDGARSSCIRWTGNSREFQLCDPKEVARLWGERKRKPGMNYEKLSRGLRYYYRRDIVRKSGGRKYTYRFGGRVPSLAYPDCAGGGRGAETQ
The following applies: protein: recombinant; tags: N-terminal GST; dsDNA, one strand shown. An outline of the steps:
as §1

A further test deals with T5, ELF3 (Homo sapiens, UniProt P78545 1-371).
T5 sequence: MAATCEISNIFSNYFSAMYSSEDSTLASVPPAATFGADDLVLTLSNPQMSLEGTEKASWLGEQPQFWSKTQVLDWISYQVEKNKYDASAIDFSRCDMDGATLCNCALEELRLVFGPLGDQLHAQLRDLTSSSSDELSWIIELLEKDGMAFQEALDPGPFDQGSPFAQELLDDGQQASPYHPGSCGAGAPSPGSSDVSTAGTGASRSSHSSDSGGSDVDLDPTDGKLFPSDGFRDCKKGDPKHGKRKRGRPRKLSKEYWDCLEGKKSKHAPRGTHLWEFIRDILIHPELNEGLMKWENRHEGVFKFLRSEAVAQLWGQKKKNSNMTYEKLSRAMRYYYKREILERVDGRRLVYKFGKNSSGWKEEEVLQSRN
The following applies: protein: recombinant; tags: N-terminal GST; dsDNA, one strand shown. An outline of the steps:
as §1

The target in another test is CRX (Homo sapiens, UniProt O43186 1-299). The following applies: protein: recombinant; tags: N-terminal GST; dsDNA, one strand shown. An outline of the steps: as §1
The next test concerns the target ETV1 (Homo sapiens, UniProt P50549 1-477). The following applies: protein: recombinant; tags: N-terminal GST; dsDNA, one strand shown. An outline of the steps: as §1
The target in a further test is T6, ERF (Homo sapiens, UniProt P50548 1-548).
T6 sequence: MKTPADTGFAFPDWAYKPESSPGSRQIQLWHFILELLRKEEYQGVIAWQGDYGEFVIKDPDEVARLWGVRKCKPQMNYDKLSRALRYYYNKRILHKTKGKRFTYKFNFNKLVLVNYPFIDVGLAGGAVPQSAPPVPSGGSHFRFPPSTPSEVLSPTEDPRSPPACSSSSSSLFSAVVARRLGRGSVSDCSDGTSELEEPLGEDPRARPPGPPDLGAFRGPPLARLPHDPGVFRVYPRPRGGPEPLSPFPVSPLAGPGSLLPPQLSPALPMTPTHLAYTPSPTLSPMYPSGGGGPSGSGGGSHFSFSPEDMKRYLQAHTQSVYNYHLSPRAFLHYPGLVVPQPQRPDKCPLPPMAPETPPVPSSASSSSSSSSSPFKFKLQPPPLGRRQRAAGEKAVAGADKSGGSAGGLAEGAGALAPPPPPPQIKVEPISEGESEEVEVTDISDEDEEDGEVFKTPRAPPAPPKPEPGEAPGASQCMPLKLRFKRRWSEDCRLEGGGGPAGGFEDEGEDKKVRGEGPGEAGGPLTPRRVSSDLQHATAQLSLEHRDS
To be noted: protein: recombinant; tags: N-terminal GST; dsDNA, one strand shown. The procedure, abridged: as §1

The next test addresses T7, ETV3L (Homo sapiens, UniProt Q6ZN32 1-361).
T7 sequence: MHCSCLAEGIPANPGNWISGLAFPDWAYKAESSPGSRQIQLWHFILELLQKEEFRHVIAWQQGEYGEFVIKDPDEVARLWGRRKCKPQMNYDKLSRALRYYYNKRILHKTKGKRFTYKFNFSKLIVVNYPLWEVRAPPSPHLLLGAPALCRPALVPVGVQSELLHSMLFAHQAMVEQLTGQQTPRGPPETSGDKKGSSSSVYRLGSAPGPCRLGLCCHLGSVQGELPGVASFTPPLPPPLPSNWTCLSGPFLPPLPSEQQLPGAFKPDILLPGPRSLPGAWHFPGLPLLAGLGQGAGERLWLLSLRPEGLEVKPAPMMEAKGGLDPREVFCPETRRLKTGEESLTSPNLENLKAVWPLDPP
The following applies: protein: recombinant; tags: N-terminal GST; dsDNA, one strand shown. An outline of the steps: as §1

A further test concerns the target T8, ETS2 (Homo sapiens, UniProt P15036 1-469).
T8 sequence: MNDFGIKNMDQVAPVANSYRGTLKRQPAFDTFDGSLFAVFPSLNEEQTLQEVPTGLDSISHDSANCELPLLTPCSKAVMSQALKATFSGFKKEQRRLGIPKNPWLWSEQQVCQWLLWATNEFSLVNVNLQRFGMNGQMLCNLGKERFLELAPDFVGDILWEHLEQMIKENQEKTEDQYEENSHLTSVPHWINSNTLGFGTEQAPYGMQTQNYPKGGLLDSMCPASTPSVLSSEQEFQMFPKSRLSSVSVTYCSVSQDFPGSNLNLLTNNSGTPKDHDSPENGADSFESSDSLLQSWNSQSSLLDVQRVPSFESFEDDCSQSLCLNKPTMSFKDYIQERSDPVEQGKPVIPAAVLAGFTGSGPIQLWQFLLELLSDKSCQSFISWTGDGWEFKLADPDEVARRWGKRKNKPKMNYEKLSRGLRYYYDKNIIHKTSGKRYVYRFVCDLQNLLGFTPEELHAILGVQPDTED
To be noted: protein: recombinant; tags: N-terminal GST; dsDNA, one strand shown. The procedure, abridged: as §1

A further test addresses T9, SPDEF (Homo sapiens, UniProt O95238 1-335).
T9 sequence: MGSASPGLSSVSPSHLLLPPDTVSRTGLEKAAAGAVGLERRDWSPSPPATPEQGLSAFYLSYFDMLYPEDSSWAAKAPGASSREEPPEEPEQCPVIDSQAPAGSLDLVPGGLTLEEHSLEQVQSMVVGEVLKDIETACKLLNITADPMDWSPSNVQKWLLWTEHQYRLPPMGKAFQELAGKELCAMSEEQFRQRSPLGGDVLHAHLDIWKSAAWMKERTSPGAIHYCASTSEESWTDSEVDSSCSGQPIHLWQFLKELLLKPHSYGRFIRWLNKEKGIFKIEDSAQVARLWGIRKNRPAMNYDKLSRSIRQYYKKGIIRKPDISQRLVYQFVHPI
To be noted: protein: recombinant; tags: N-terminal GST; dsDNA, one strand shown. The procedure, abridged: as §1

In another test the target is T10, ETV7 (Homo sapiens, UniProt Q9Y603 1-341).
T10 sequence: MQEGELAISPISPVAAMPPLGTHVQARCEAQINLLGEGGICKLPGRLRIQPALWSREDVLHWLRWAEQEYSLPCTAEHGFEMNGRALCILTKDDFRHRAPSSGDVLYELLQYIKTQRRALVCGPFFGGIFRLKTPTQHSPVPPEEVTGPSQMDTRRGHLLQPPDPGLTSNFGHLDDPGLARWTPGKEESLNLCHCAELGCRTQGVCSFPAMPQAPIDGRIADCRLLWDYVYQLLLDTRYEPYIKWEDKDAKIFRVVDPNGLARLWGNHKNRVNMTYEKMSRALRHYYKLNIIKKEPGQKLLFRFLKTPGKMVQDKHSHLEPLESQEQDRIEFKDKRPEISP
To be noted: protein: recombinant; tags: N-terminal GST; dsDNA, one strand shown. The procedure, abridged:
as §1

A further test addresses T11, ELF5 (Homo sapiens, UniProt Q9UKW6-2 1-255).
T11 sequence: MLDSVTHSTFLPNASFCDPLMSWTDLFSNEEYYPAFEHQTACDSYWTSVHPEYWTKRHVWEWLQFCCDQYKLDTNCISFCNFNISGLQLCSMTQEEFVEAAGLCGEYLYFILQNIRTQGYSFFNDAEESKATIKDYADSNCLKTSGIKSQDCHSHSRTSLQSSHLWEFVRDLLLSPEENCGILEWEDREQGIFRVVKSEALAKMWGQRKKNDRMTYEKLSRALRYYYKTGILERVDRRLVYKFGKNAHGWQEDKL
The following applies: protein: recombinant; tags: N-terminal GST; dsDNA, one strand shown. The procedure, abridged:
as §1

Another test has as its target T12, ETV3 (Homo sapiens, UniProt P41162-2 1-143).
T12 sequence: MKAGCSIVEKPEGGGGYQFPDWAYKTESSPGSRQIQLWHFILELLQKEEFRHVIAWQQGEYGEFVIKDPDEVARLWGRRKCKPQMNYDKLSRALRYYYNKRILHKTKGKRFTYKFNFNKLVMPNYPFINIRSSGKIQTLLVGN
The following applies: protein: recombinant; tags: N-terminal GST; dsDNA, one strand shown. The procedure, abridged: as §1

A further test concerns the target ETV6 (Homo sapiens, UniProt P41212 1-452). The following applies: protein: recombinant; tags: N-terminal GST; dsDNA, one strand shown. An outline of the steps: as §1

HSF1, sequence (Q00613 whole entry): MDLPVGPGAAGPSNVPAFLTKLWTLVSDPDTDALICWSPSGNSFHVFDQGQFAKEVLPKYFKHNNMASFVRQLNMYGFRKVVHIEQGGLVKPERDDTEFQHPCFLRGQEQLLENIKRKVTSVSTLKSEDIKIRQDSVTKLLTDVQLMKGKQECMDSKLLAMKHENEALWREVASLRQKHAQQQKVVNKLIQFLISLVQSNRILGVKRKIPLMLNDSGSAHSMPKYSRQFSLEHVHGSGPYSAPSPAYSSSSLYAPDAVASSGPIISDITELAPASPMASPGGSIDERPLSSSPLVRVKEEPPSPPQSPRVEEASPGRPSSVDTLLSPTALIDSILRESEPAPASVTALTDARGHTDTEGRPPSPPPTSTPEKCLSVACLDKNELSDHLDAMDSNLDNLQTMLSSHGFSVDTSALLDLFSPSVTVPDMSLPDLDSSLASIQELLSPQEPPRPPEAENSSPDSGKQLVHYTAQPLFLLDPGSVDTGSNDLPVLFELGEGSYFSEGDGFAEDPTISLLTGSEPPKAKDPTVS
ETV1, sequence (P50549 whole entry): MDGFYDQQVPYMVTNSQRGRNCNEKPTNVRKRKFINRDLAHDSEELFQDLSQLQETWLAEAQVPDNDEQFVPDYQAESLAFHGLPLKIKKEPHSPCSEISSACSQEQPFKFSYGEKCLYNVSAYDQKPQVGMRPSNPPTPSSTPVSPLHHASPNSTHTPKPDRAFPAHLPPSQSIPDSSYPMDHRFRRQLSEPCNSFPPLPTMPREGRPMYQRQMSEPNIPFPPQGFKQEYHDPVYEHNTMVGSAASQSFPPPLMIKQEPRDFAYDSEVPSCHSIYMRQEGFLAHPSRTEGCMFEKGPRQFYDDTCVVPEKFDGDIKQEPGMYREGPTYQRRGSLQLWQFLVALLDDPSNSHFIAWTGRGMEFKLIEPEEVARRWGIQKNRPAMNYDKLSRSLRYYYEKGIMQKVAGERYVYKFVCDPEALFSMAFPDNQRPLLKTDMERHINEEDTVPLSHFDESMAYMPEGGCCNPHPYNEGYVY
ETV6, sequence (P41212 whole entry): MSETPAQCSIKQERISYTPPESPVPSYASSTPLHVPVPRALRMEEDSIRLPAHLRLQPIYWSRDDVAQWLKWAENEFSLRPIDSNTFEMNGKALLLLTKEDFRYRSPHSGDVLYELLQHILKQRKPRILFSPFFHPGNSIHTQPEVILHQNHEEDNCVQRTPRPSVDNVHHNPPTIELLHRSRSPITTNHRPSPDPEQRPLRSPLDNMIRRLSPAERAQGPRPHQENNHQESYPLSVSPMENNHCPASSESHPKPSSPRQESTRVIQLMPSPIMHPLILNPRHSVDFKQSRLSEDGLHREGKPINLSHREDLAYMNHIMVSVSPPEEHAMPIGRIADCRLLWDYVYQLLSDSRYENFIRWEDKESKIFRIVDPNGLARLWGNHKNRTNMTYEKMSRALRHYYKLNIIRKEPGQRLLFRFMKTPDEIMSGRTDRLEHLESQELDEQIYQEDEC
ELF4, sequence (Q99607 whole entry): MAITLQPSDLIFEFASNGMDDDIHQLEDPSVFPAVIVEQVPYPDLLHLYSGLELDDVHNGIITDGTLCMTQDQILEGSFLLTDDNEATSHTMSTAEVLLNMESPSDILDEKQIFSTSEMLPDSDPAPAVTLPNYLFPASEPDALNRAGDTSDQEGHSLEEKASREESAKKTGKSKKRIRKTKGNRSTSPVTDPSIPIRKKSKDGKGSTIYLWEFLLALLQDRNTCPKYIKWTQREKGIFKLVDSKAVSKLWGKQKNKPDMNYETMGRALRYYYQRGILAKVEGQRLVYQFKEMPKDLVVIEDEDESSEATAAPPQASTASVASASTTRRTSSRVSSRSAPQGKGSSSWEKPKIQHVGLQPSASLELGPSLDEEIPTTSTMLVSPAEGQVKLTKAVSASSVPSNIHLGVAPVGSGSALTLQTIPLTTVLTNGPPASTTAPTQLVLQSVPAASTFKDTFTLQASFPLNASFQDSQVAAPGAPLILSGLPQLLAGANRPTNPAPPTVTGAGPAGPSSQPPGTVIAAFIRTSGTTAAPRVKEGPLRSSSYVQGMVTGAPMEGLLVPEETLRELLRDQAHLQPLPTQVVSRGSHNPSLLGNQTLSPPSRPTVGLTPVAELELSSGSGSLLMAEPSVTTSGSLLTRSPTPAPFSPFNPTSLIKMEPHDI
CRX, sequence (O43186 whole entry): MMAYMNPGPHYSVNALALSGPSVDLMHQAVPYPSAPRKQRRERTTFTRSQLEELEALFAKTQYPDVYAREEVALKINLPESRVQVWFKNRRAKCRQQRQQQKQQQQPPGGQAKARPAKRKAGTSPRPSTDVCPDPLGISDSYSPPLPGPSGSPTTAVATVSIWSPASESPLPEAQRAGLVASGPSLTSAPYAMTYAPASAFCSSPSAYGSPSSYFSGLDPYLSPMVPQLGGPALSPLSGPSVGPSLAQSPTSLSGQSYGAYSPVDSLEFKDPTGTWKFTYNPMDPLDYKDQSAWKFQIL
ETV5, sequence (P41161 whole entry): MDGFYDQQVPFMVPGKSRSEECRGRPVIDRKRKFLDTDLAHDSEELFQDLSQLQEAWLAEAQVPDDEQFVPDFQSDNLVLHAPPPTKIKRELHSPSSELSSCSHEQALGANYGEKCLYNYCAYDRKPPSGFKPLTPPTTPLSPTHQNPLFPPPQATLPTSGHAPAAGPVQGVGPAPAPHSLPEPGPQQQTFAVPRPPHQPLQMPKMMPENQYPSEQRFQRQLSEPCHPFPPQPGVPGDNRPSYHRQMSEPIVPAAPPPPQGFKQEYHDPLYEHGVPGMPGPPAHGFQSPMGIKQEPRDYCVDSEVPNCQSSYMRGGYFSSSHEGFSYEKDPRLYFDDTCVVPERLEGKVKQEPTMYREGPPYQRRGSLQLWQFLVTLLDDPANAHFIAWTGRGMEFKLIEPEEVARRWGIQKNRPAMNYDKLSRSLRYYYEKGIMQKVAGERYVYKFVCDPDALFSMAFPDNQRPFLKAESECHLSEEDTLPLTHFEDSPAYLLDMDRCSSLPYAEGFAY

For ACGACT, the binding signal with FEV was 1.28 fold enrichment (6-mer frequency, TF over GST control); in the test with ETV5, 1.15 fold enrichment (6-mer frequency, TF over GST control); in the test with HSF1, 1.2 fold enrichment (6-mer frequency, TF over GST control); with SPIC, 1.26 fold enrichment (6-mer frequency, TF over GST control); in the test with ELF4, 1.23 fold enrichment (6-mer frequency, TF over GST control); with ELK4, 1.39 fold enrichment (6-mer frequency, TF over GST control). Further, the binding signal is 1.27 fold enrichment (6-mer frequency, TF over GST control) in the test with ETV2; 1.11 fold enrichment (6-mer frequency, TF over GST control) in the test with ELF3; 1.19 fold enrichment (6-mer frequency, TF over GST control) with CRX; 1.29 fold enrichment (6-mer frequency, TF over GST control) with ETV1; 1.15 fold enrichment (6-mer frequency, TF over GST control) in the test with ERF; 1.28 fold enrichment (6-mer frequency, TF over GST control) with ETV3L. Also, the binding signal with ETS2 is 1.28 fold enrichment (6-mer frequency, TF over GST control); with SPDEF, 1.19 fold enrichment (6-mer frequency, TF over GST control); in the test with ETV7 it was 1.17 fold enrichment (6-mer frequency, TF over GST control); with ELF5 it was 1.23 fold enrichment (6-mer frequency, TF over GST control); with ETV3, 1.22 fold enrichment (6-mer frequency, TF over GST control); with ETV6, 1.17 fold enrichment (6-mer frequency, TF over GST control).
